The source of these data is PubChem BioAssay AID590 (National Center for Advancing Translational Sciences (NCATS), 2007).

About 6,500 (11%) of roughly 59,000 compounds were called active. Not shown: some 15% with an inconclusive outcome. No stated cut-off is given here; in the data, active means max dye-equivalent concentration above about 10 nM; inconclusive means mostly about 1.1 nM to 9.6 nM; inactive means weaker than that. This excerpt belongs to a sample that is enriched for actives.

This test is described as follows: qHTS Assay for Spectroscopic Profiling in A350 Spectral Region. To be noted: Compound autofluorescence, 340/450 nm, Alexa 350 dye-equivalents; hits give high values.
`C[C@]1(O)CC[C@H]2[C@H]3CC=C4N5CCN=C5CC[C@@]4(C)[C@H]3CC[C@@]21C`: the max dye-equivalent concentration entry is “inactive”. As for `Cc1ccc(S(=O)(=O)c2c(N)n(C)c3nc4ccccc4nc23)cc1`, the figure is 3600 nM (active); as for `O=S(=O)(c1ccccc1)N1CCC2(CC1)CN(Cc1nccs1)C2`, “inactive”.

As to `CN(C(=O)CSc1nnnn1-c1ccccc1)C1CCCCC1`, the max dye-equivalent concentration result is “inactive”. As to `CC(C)Cc1ccc(S(=O)(=O)N2CCN(C(=O)c3ccco3)CC2)cc1`, the max dye-equivalent concentration result was “inactive”.

For `CCN1C(=O)/C(=C\N2CCN(c3ccccc3)CC2)SC1=S`, the max dye-equivalent concentration result is “inactive”. `O=c1c2cc3c(=O)n(CC4CCCO4)c(=O)c3cc2c(=O)n1CC1CCCO1` (stereo not drawn): the max dye-equivalent concentration entry is “inactive”. `COc1cc(C2C(C#N)=C(N)Oc3n[nH]c(-c4ccccn4)c32)cc(OC)c1OC` (stereo not drawn): the max dye-equivalent concentration entry is “inactive”. `CC(Cc1cccs1)NC(=O)NC1CCCCC1` (stereo not drawn): the max dye-equivalent concentration result is “inactive”. As for `CCNc1ncc2nc(CCc3ccccc3)c(=O)n(-c3ccc(OC)cc3)c2n1`, the max dye-equivalent concentration was 15 nM (active). The same measure for `CCOC(=O)c1cnc(SCC(=O)NCc2ccco2)nc1N`: “inactive”; for `O=C(NCc1ccccn1)c1c(O)c2c([nH]c1=O)CCCC2`: “inactive”. On to `CC(C)CSC[C@@H]1O[C@H](n2cnc3c(N)nccc32)[C@H](O)[C@@H]1O`, for which the max dye-equivalent concentration result was “inactive”. As for `CN(C(=O)C1CCOC1)c1nnc(-c2cccnc2)s1` (stereo not drawn), the entry is “inactive”; as for `Cc1noc(C)c1CSc1nnc2ccc3ccccc3n12`, “inactive”; as for `CCc1nc2oc3ccccc3c(=O)c2c(=O)n1Cc1ccc(OC)cc1`, “inactive”. For the compound `Cc1nc(NCc2ccccc2)c(C(N)=O)c2c1COC(C)(C)C2`, the max dye-equivalent concentration is 150 nM (active).

On to `Cc1ccc2nc(-c3ccc(SCC(=O)Nc4cc(C)on4)nc3)[nH]c2c1`, for which the max dye-equivalent concentration is 30 nM (active). For `CC(C)(C)n1nnnc1C(c1ccc2ncccc2c1)N1CCSCC1` (stereo not drawn), the max dye-equivalent concentration entry is “inactive”. As to `CC1CCN(Cc2nc3c(c(=O)n(C)c(=O)n3C)n2CCc2ccccc2)CC1`, the max dye-equivalent concentration result is “inactive”. The same measure for `COC(=O)[C@H](C)NC(=O)Nc1ccc(OC(F)(F)F)cc1`: “inactive”; for `O=c1c(CCc2ccccc2)nc2cncnc2n1C1CC1`: “inactive”.

Consider `O=C(c1cccc(F)c1)N1CCC2(CC1)CCN(c1ccccc1)CC2`, for which the max dye-equivalent concentration result was “inactive”. Take `COc1c(C(=O)N2CCCC2)ccc2ccccc12`: the max dye-equivalent concentration result is “inactive”. As for `NC(=NC(=O)c1ccccc1)C1=C(O)CCC1=O`, the entry is “inactive”; as for `O=C(CSc1nnc2scc(-c3ccc(F)cc3)n12)NCc1ccco1`, “inactive”. As for `Cc1ccc(C(=O)NC2CCN(C(=O)N3CCOCC3)CC2)cc1`, the entry is “inactive”.

As to `O=C(COc1ccc(S(=O)(=O)NCCc2ccccc2)cc1)N1CCCC1`, the max dye-equivalent concentration entry is “inactive”. Consider `COc1ccccc1-c1nc(N2CCN(C)CC2)c2ccccc2n1`, for which the max dye-equivalent concentration entry was “inactive”. For `COc1ccc(CC(=O)Nc2ccc(-c3nnc(-c4ccc(C)cc4)o3)cc2)cc1`, the max dye-equivalent concentration entry is “inactive”. On to `O=C(O)CCC(=O)Nc1ccc(N2CCOCC2)cc1`, for which the max dye-equivalent concentration result is “inactive”.

With `CCOC(=O)N1CCN(C(=O)CN(C2CCCCC2)S(C)(=O)=O)CC1`, the max dye-equivalent concentration result was “inactive”. For `CCc1cc2c(=O)c(-c3ccon3)c(N)oc2cc1OC`, the max dye-equivalent concentration result was “inactive”. Take `CCOc1ccc2nc(N3CCCN(C(=O)Nc4ccccc4C)CC3)c(C#N)cc2c1`: the max dye-equivalent concentration was 16 nM (active).

With `Cn1cccc1C(=O)NC(=O)COC(=O)Cc1coc2ccc3ccccc3c12`, the max dye-equivalent concentration was 38 nM (active). With `COc1ccccc1-n1cnc2cc(NS(=O)(=O)c3ccccc3)ccc21`, the max dye-equivalent concentration entry is “inactive”. Consider `Fc1ccccc1CCNc1nnnn1-c1ccccc1`, for which the max dye-equivalent concentration result is “inactive”.

As for `Cc1ccc(C)c(NC(=O)C2CC(=O)N(C(C)C)C2)c1` (stereo not drawn), the max dye-equivalent concentration entry was “inactive”. As for `CCCCCN(C(=O)NC(=O)Nc1ccccc1C)S(C)(=O)=O`, the entry is “inactive”; as for `C=CCn1c(N)c(S(=O)(=O)c2cccs2)c2nc3ccccc3nc21`, 5300 nM (active); as for `O=C(NCC12CC3CC(C1)CC(CNC(=O)N1CCCC1)(C3)C2)N1CCCC1`, “inactive”.

Turning to `Cc1cc(Br)ccc1NC(=O)C1CCCO1` (stereo not drawn), the max dye-equivalent concentration entry is “inactive”.

For the compound `O=C(Nc1ccccc1F)C1C2C=CC3(O2)C1C(=O)N(c1cccnc1)C3C(=O)NC1CCCCC1` (stereo not drawn), the max dye-equivalent concentration entry is “inactive”.

For `O=C(CC1CCCCC1)Nc1c2c(nn1-c1ccc(F)cc1)CS(=O)(=O)C2`, the max dye-equivalent concentration entry is “inactive”.

Consider `COc1ccc(CNc2ncnc3ccc(-c4cccnc4)cc23)c(OC)c1`, for which the max dye-equivalent concentration result is “inactive”. The same measure for `O=C(CSc1nnc(-c2cnccn2)n1Cc1ccco1)c1ccc(Cl)c(Cl)c1`: “inactive”. With `COc1ccccc1Nc1ncc(C(C)=O)c(C)n1`, the max dye-equivalent concentration entry is “inactive”. Turning to `Cc1ccc(C(c2nnnn2CS(=O)(=O)c2ccc(C)cc2)N2CCC(C(N)=O)CC2)cc1` (stereo not drawn), the max dye-equivalent concentration result is “inactive”. As for `CCC(c1nnnn1Cc1ccco1)N(Cc1cc2cc(OC)ccc2[nH]c1=O)C1CCCCC1` (stereo not drawn), the figure is 21 nM (active); as for `Nc1nc(N)c2[nH]c(CNc3ccc(C(=O)O)cc3)nc2n1`, “inactive”; as for `COc1cc(OC)cc(-c2nc3nc(C)c(CCC(=O)NCc4ccco4)c(C)n3n2)c1`, “inactive”. In the case of `COc1ccc2c(c1)C(C)=CC(C)(C)N2C(=O)CNCc1ccc2c(c1)OCO2`, the max dye-equivalent concentration result is “inactive”. On to `Cn1c(=O)cc(SCC(=O)N2CCN(C(=O)c3ccco3)CC2)c2ccccc21`, for which the max dye-equivalent concentration entry was “inactive”.

As for `Cn1nnc2cc(C(=O)NCCC3=CCCCC3)ccc21`, the max dye-equivalent concentration result is “inactive”. As to `CCCN1CC=C2C(C#N)=C(N)C(C#N)(C#N)C(c3cc(OC)ccc3OC)C2C1` (stereo not drawn), the max dye-equivalent concentration was 110 nM (active). In the case of `CC1(C)Cc2cccc(OCC(=O)Nc3nccs3)c2O1`, the max dye-equivalent concentration entry is “inactive”. The same measure for `CCOC(=O)N1CCN(C(=O)c2ccc(S(=O)(=O)c3ccc(C)cc3)c(NC(C)=O)c2)CC1`: “inactive”; for `CC(=O)N1CCC2(CC1)CCN(c1ccncc1)CC2`: “inactive”; for `COc1ccccc1Nc1nc(N)nc(CN(C)C2CCCCC2)n1`: “inactive”. Turning to `CCOC(=O)c1oc2ccccc2c1NC(=O)c1cccs1`, the max dye-equivalent concentration is 21 nM (active).

Take `CC(C)c1nc(N2CCOCC2)c(C#N)c2c1COC(C)(C)C2`: the max dye-equivalent concentration was 150 nM (active). As to `CC1(C)Cc2ccccc2-c2nnc(-c3cccc(O)c3)n21`, the max dye-equivalent concentration result is “inactive”. As for `CCOC(=O)CCCNC(=O)CN1C(=O)NC(CCc2ccccc2)C1=O` (stereo not drawn), the entry is “inactive”; as for `Cc1ccc(-c2noc(-c3ccccc3C(=O)NCC3CCCO3)n2)cc1` (stereo not drawn), “inactive”. As for `COc1ccc(N2C(=O)c3cccc4cccc(c34)C2=O)nn1`, the figure is 160 nM (active). Consider `COc1ccc(-c2cc(C(F)(F)F)nc(SCCC(=O)NCc3ccco3)n2)cc1`, for which the max dye-equivalent concentration result is “inactive”. The same measure for `CCOC(=O)c1cc2n(c1N)-c1ccccc1C2=O`: “inactive”.

`Cc1cnc(CNc2nc(-c3cccnc3)nc3ccccc23)cn1`: the max dye-equivalent concentration entry is “inactive”. On to `CS(=O)(=O)c1ccc2nc(NC(=O)CN3CCCCCC3)sc2c1`, for which the max dye-equivalent concentration result is “inactive”. With `O=C1NC(c2ccncc2)Nc2sc3c(c21)CCCC3` (stereo not drawn), the max dye-equivalent concentration was 58 nM (active). Regarding `COc1ccc2c(=O)cc(-c3ccccc3)oc2c1O`, the max dye-equivalent concentration entry was “inactive”.

Regarding `O=C(Cc1cccs1)N1CCCC(c2nc(-c3ccc(S(=O)(=O)N4CCCC4)cc3)no2)C1` (stereo not drawn), the max dye-equivalent concentration entry is “inactive”. On to `CN1CCN(c2nc3c(c(=O)[nH]c(=O)n3C)n2Cc2cccc3ccccc23)CC1`, for which the max dye-equivalent concentration entry is “inactive”.

On to `COCCCNC(=O)c1ccc2c(c1)ncn2-c1ccccc1OC`, for which the max dye-equivalent concentration result is “inactive”. Consider `C=CCn1c(SCc2nnc(-c3ccccc3)o2)nnc1C(O)c1ccccc1` (stereo not drawn), for which the max dye-equivalent concentration entry is “inactive”. In the case of `CN(C)c1ccnc2sc3c(=O)n(Cc4ccccc4)cnc3c12`, the max dye-equivalent concentration was 32 nM (active). In the case of `COC(=O)C1=C(C)NC2=C(C(=O)c3ccccc32)C1c1ccc(-c2ccc(C(=O)O)cc2)o1` (stereo not drawn), the max dye-equivalent concentration entry was “inactive”. Take `CN1CCN(S(=O)(=O)c2ccc3[nH]cc(C(=O)O)c(=O)c3c2)CC1`: the max dye-equivalent concentration was 12 nM (active). Consider `COc1ccc(N2CCN(C(=O)CSc3nnc4ncccn34)CC2)cc1`, for which the max dye-equivalent concentration result was “inactive”.

Consider `CCOc1cccc(/C(O)=C2/C(=O)C(=O)N(CCOC)C2c2ccncc2)c1` (stereo not drawn), for which the max dye-equivalent concentration entry is “inactive”. With `O=C(CC(NS(=O)(=O)c1ccc(Cl)cc1)c1ccco1)NC1CCCC1` (stereo not drawn), the max dye-equivalent concentration result is “inactive”.

Consider `Cc1ccc(C(CC(=O)O)Nc2nc(N3CCCCC3)nc(N3CCCCC3)n2)cc1` (stereo not drawn), for which the max dye-equivalent concentration result was “inactive”.

Take `COc1ccc(-c2cc(C(=O)NC(C(=O)O)C(C)C)c(C)o2)cc1OC` (stereo not drawn): the max dye-equivalent concentration entry was “inactive”.

On to `COc1ccccc1-n1nnnc1S(=O)(=O)Cc1ccc(Cl)cc1`, for which the max dye-equivalent concentration result was “inactive”. Turning to `COc1ccc(C[C@H](N)C(=O)N[C@@H]2[C@H](O)[C@H](n3cnc4c(N(C)C)ncnc43)O[C@@H]2CO)cc1`, the max dye-equivalent concentration entry is “inactive”.

Take `O=C(OCC(=O)N1CCCC1)c1ccco1`: the max dye-equivalent concentration result is “inactive”.

For the compound `O/N=C(\c1ccc2c(c1)OCCO2)C1CCCCC1`, the max dye-equivalent concentration entry is “inactive”. On to `O=C(OCC(=O)N1CCN(C(=O)c2ccco2)CC1)c1ccccc1Cc1ccccc1`, for which the max dye-equivalent concentration entry is “inactive”. In the case of `CC[C@]1(O)CC2CN(CCc3c([nH]c4ccccc34)[C@@](C(=O)OC)(c3cc4c(cc3OC)N(C=O)[C@H]3[C@@](O)(C(=O)OC)[C@H](OC(C)=O)[C@]5(CC)C=CCN6CC[C@]43[C@@H]65)C2)C1` (stereo partly drawn), the max dye-equivalent concentration result was “inactive”. Consider `CCCN1CCN(CCCNC(=O)CN2C(=O)COc3ccccc32)CC1`, for which the max dye-equivalent concentration result is “inactive”.

On to `O=C(COC(=O)C12CC3CC(CC(C3)C1)C2)NCc1ccco1`, for which the max dye-equivalent concentration is 16 nM (active).

As for `N#Cc1c2c(c(N3CCN(CCO)CC3)n3c1nc1ccccc13)CCCC2`, the max dye-equivalent concentration was 23 nM (active).

Turning to `Cc1nc(-c2ccc(NC(=O)c3cccs3)cc2)cs1`, the max dye-equivalent concentration was 280 nM (active). Take `N#CC1=C(N)Oc2n[nH]c(CSc3ccccc3)c2C12C(=O)Nc1ccccc12` (stereo not drawn): the max dye-equivalent concentration result was “inactive”. Take `Cc1cc(C(=O)COC(=O)CCCN2C(=O)c3ccccc3C2=O)c(C)n1C`: the max dye-equivalent concentration result was “inactive”. As for `Cc1nnc(SCC(=O)NCc2cccs2)[nH]c1=O`, the entry is “inactive”; as for `CCN(Cc1ccncc1)C(=O)c1cccc(S(=O)(=O)N2CCOCC2)c1`, “inactive”.

For `Cc1ccc(Oc2ccc(N)cc2)cc1`, the max dye-equivalent concentration result is “inactive”. The same measure for `Cc1ccc(Cn2c(C)nc3c(c2=O)c2nc4ccccc4nc2n3Cc2ccco2)cc1`: 1000 nM (active); for `Cc1cccc(N(CC(O)CN(C)C)S(=O)(=O)c2ccccc2)c1` (stereo not drawn): “inactive”. Consider `CCCOc1ccc(/C(O)=C2/C(=O)C(=O)N(CCN(C)C)C2c2ccc(OC)c(OC)c2)cc1` (stereo not drawn), for which the max dye-equivalent concentration entry is “inactive”.

Turning to `CCOC(=O)N1CCN(C(=O)CNC(=O)Cc2ccc(Cl)cc2)CC1`, the max dye-equivalent concentration result was “inactive”. On to `COc1cccc(Nc2ncc3ncc(=O)n(C4CC4)c3n2)c1`, for which the max dye-equivalent concentration entry was “inactive”. As for `CC(C)CCNC(=O)CN(C(=O)Cn1nnc(-c2ccc(F)cc2)n1)C1CCCC1`, the entry is “inactive”; as for `COC(=O)Nc1nc2ccc(Sc3ccccc3)cc2[nH]1`, 16 nM (active).

Consider `COc1cc(NS(=O)(=O)c2ccc(NC(C)=O)cc2)cc(OC)c1`, for which the max dye-equivalent concentration result was “inactive”. For `O=c1c(F)cn(C2CCCO2)c(=O)n1Cc1ccccc1Cl` (stereo not drawn), the max dye-equivalent concentration entry was “inactive”. With `Cc1cc(C(=O)COC(=O)c2cccs2)c(C)n1-c1c(C)n(C)n(-c2ccccc2)c1=O`, the max dye-equivalent concentration entry was “inactive”.
